Reference: the supplement of paper PMC6555819

Experiments:
Experiment in all cases: PBM binding z-score (relative to random genomic background probes); higher = stronger binding; sequences stand for … in GC…GCGATTGACAGCGTAGAATGAAGG
[1] = test system: FXR:RXRa (NR concentration 270 nM, RXRa partner concentration 90 nM)
In short: (§1)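 Regression normalization was applied to scanned fluorescence from custom Agilent 4×180K protein-binding microarrays. Before scanning, arrays were incubated 1 h with ligand-free nuclear receptor dimers, and binding was detected with antibodies against each partner (one per run). Binding z-scores use the random background probes as reference.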

[2] = test system: LXRa:RXRa (NR concentration 270 nM, RXRa partner concentration 90 nM)
In short: as §1

[3] = test system: LXRa homodimer (NR concentration 270 nM)
In short: as §1

[4] = test system: LXRb:RXRa (NR concentration 270 nM, RXRa partner concentration 90 nM)
In short: as §1

[5] = test system: LXRb homodimer (NR concentration 270 nM)
In short: as §1

[6] = test system: PPARa:RXRa (NR concentration 270 nM, RXRa partner concentration 90 nM)
In short: as §1

[7] = test system: PPARg:RXRa (NR concentration 180 nM, RXRa partner concentration 90 nM)
In short: as §1

[8] = test system: PPARg:RXRa 270nM:90nM, anti-RXR (NR concentration 270 nM, RXRa partner concentration 90 nM)
In short: as §1

[9] = test system: PPARg:RXRa 30nM:10nM, anti-RXR (NR concentration 30 nM, RXRa partner concentration 10 nM)
In short: as §1

[10] = test system: PPARg:RXRa 90nM:30nM, anti-RXR (NR concentration 90 nM, RXRa partner concentration 30 nM)
In short: as §1

[11] = test system: PPARg:RXRa DBDmut IVT, anti-RXR (DBD mutation: RXRa K156A/R161A, NR concentration 270 nM, RXRa partner concentration 90 nM)
In short: as §1

[12] = test system: PPARg:RXRa IVT, anti-PPARg (NR concentration 270 nM, RXRa partner concentration 90 nM)
In short: as §1

[13] = test system: PPARg DBDmut:RXRa IVT, anti-PPARg (DBD mutation: PPARg1 K132A/R137A, NR concentration 270 nM, RXRa partner concentration 90 nM)
In short: as §1

[14] = test system: PPARg DBDmut IVT, anti-PPARg (DBD mutation: PPARg1 K132A/R137A, NR concentration 270 nM)
In short: as §1

[15] = test system: PPARg homodimer (NR concentration 180 nM)
In short: as §1

[16] = test system: PXR:RXRa (NR concentration 270 nM, RXRa partner concentration 90 nM)
In short: as §1

[17] = test system: PXR homodimer (NR concentration 270 nM)
In short: as §1

[18] = test system: RARa:RXR (NR concentration 270 nM, RXRa partner concentration 90 nM)
In short: as §1

[19] = test system: RARa homodimer (NR concentration 270 nM)
In short: as §1

[20] = test system: RARb:RXRa (NR concentration 270 nM, RXRa partner concentration 90 nM)
In short: as §1

Sequence | PBM binding z-score [1] | PBM binding z-score [2] | PBM binding z-score [3] | PBM binding z-score [4] | PBM binding z-score [5] | PBM binding z-score [6] | PBM binding z-score [7] | PBM binding z-score [8] | PBM binding z-score [9] | PBM binding z-score [10] | PBM binding z-score [11] | PBM binding z-score [12] | PBM binding z-score [13] | PBM binding z-score [14] | PBM binding z-score [15] | PBM binding z-score [16] | PBM binding z-score [17] | PBM binding z-score [18] | PBM binding z-score [19] | PBM binding z-score [20]
ATACCAAGGGGATCGTGAGGTCGTTGATACTAAC | 0.492 | 0.487 | 0.291 | 1.26 | -0.272 | 0.97 | 0.267 | -0.0276 | -0.375 | -0.365 | -0.449 | -0.121 | -0.0494 | 0.0346 | -0.227 | 1.68 | 0.87 | 1.52 | -0.222 | 0.379
GCGACTGGGGCAAAGCAAGTTACCATAAGGTTGG | -0.106 | -0.224 | -0.376 | -0.3 | -0.665 | 0.868 | 0.964 | 1.1 | -0.269 | 0.301 | 4.67 | 3.4 | -0.185 | -1.06 | 0.355 | -0.0344 | -0.458 | 0.375 | -0.721 | 0.659
TTACCAAGGTGAAAAGTCGTTGATGCACGCCTTG | 0.666 | 0.719 | -0.432 | 0.311 | -0.57 | 2.25 | 2.75 | 4.56 | 2.5 | 4.19 | 1.72 | 2.64 | 0.0551 | 0.367 | 0.274 | 0.136 | -0.523 | 0.987 | -0.563 | 1.06
CGCCCAAGGTCAATGCTAGGTCAGTGAAAGCATT | 6.51 | 5.61 | 2.46 | 4.24 | 0.667 | 4.93 | 4.07 | 4.33 | 1.03 | 3.08 | 2.79 | 3.47 | -0.141 | -0.36 | 5.9 | 4.68 | 1.04 | 6.04 | 0.81 | 5.09
TCTAGCAGCCCAGAGGGTCACTCAAGAGGTACGG | 0.547 | 0.531 | -0.652 | 1.01 | -1.12 | 1.92 | 0.566 | 1.13 | 1.45 | 1.2 | 0.523 | -0.253 | -0.749 | -0.961 | 0.154 | 1.3 | -0.683 | 2.44 | -0.794 | 1.81
CCTCGGAGGACAAAAGGTCAGAGCTGTCCGCTTT | 3.66 | 4.52 | 2 | 3.34 | -0.114 | 3.96 | 1.65 | 3.76 | 1.1 | 3.22 | 1.07 | 1.62 | -0.684 | -1.47 | 4.04 | 3.72 | 0.0706 | 4.59 | 0.836 | 4.61
GGAACGAGGGCAAAGTTGATAGCATCTGTCGACG | 1.45 | 0.921 | -0.231 | 1.07 | -0.272 | 4.11 | 6.65 | 7.24 | 5.84 | 7.47 | 3.97 | 4.32 | 0.506 | -0.103 | -0.0124 | 1.14 | -0.0271 | 1.56 | -0.075 | 2.37
AGAACGAGGGCACTCTGAGTTGATAGCAGAGTAG | 0.473 | 0.561 | -0.613 | -0.0145 | -0.411 | 1.35 | 1.21 | 1.19 | -0.0176 | 0.277 | 3.52 | 2.74 | 0.243 | -0.0516 | -0.209 | 1.14 | -0.0913 | 0.301 | -0.677 | 1.84
GCTAGCAGGCCATTTGGTTCACTCAATGACGGGC | -0.456 | -0.57 | -0.84 | -0.649 | -0.937 | -0.204 | 0.226 | -0.536 | -0.633 | -0.582 | 1.03 | -0.11 | -0.667 | -0.975 | -0.906 | -0.151 | 0.221 | -0.572 | -0.886 | 0.187
CCAGACAGGTGAAAGGTAACGCAGTCTGGTACGC | 0.748 | 0.83 | -0.423 | 0.898 | -0.326 | 3.57 | 5.87 | 6.19 | 4.19 | 6.4 | 2.46 | 3.24 | -0.31 | 0.017 | 1.67 | 0.869 | -0.124 | 2.01 | 0.457 | 1.47
CCGTACGGGTCACTGACAGGTTATAGCATTTGGA | 5.54 | 4.34 | 0.355 | 3.7 | -0.392 | 5.35 | 3.75 | 4.06 | 0.781 | 2.52 | 1.03 | 2.52 | -0.133 | -0.747 | 1.58 | 3.74 | -0.0858 | 4.79 | 0.0778 | 4
CCTAGCACGCCAGGGTCACTCAAGCATTTCGCTT | 1.59 | 1.52 | -0.519 | 1.79 | -1.1 | 2.81 | 0.36 | 0.763 | -0.35 | -0.137 | -0.508 | 0.0216 | -0.715 | -1.26 | 0.342 | 2.48 | -0.243 | 2.55 | -0.31 | 2.44
AATACAGGGTCATCGCAGGCCAGAGTACGCACAG | 7.15 | 6.19 | 2.29 | 4.62 | 1.25 | 5.93 | 6.6 | 6.2 | 2.73 | 4.39 | 2.75 | 4.33 | 1.54 | 0.985 | 1.94 | 5.07 | 0.737 | 4.69 | 1.07 | 4.45
ACGTACGGGTCAACGAGGTTATAGCACGCGTATA | 7 | 4.84 | 0.327 | 4.27 | 0.00154 | 5.95 | 5.01 | 4.94 | 1.55 | 3.46 | 1.33 | 2.92 | 0.48 | 0.418 | 1.72 | 5.2 | 2.83 | 5.19 | 0.777 | 4.28
